D3 ag: qHTS of D3 Dopamine Receptor Agonist: qHTS. AID 652048, 2013. D3R DiscoveRx beta-arrestin cells, luminescence, 90 min. 0.58% of 410,000 active. max activation, %; in the data active means max activation above about 30%; further: 0% is about no effect
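Agonist-mode cell screen: cells plated at 1500/well and incubated overnight at 37 °C, then exposed to library compounds for 90 min at 37 °C. Detection reagent was added for 30–60 min at room temperature, and luminescence was read.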
DRD3 antagonist: qHTS of D3 Dopamine Receptor Antagonist: qHTS. D(3) dopamine receptor (Homo sapiens), P35462. D3R cells, DiscoveRx beta-arrestin luminescence, antagonist mode; active compounds read low. max response, negative = inhibition, %. 2.5% of 360,000 active. AID 652054, 2013; in the data active means max response below about -50%; inconclusive means no clear call, values can overlap the other calls; further: on the % scale 0 is the no-effect control and ±100 the full control effect
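Cells expressing the human receptor were seeded at 1500 cells/well, incubated overnight at 37 degrees C in 5% CO2, then exposed to library compounds with dopamine controls for 90 minutes at 37 degrees C before luminescent detection.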
D1 antagonist: Antagonist of Human D 1 Dopamine Receptor: qHTS | D(1A) dopamine receptor (Homo sapiens), P21728 | HEK293 TREx D1 cells, calcium flux, dopamine EC80; active compounds read low | activity change, negative = inhibition, % at 10 µM | 3.2% of 360,000 active | AID 504652, 2011; in the data active means activity change below about -30%; further: on the % scale 0 is the no-effect control and ±100 the full control effect
Target sequence (P21728 whole entry, looked up): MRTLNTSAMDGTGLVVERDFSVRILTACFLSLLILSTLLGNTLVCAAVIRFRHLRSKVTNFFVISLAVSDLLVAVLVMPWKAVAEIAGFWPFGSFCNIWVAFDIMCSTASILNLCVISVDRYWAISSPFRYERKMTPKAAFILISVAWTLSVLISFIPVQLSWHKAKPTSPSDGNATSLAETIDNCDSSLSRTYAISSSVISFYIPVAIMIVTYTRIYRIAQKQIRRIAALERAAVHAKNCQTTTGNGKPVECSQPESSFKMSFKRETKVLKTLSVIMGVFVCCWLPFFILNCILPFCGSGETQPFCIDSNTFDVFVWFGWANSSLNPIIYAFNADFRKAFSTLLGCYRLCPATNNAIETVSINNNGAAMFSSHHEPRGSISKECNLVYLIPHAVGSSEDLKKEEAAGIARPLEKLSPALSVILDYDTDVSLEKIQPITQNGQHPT
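Cells carrying a force-coupled, tetracycline-inducible human D1 receptor report calcium flux. Each well gets a 10 s baseline, compound with 180 s monitoring, then an EC80 dopamine stimulus with a second 180 s kinetic read.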
D1 ag: Allosteric Agonists of the Human D1 Dopamine Receptor: qHTS; activation, % at 2 µM; HEK293 T-REx D1 cells, calcium flux, agonist mode; AID 504660, 2011; 1% of 360,000 active; in the data active means activation above about 30%; further: 0% is about no effect
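Tetracycline-induced HEK293 TREx D1 cells, force-coupled to calcium signalling, were dye-loaded with a no-wash calcium kit. Compound was pin-added after a 10 s baseline. Fluorescence was read kinetically at 1 cycle/s for 180 s, with calcium rises flagged as agonism.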
D1 potentiator: Potentiators of Human D1 Dopamine Receptor: qHTS | AID 504651, 2011 | HEK293 TREx D1 cells, calcium flux, dopamine EC20 potentiation | potentiation, % at 10 µM | 0.036% of 360,000 active; in the data active means potentiation above about 30%; further: 0% is about no effect
Active calls of the source: *; ? = inconclusive; / = no result given. In the library only some 6.1% were active in any assay of this set; here they are far more common.

SMILES	D3 ag	DRD3 antagonist	D1 antagonist	D1 ag	D1 potentiator
CCC(C)Cn1c(/C=C/c2ccccc2)nc2ccccc21 (stereo unspecified)	-14	/	-24	4	-3
O=C(NCc1ccc2c(c1)OCO2)Nc1cccc(Cl)c1	-2	1	-41*	14	-10
COc1ccccc1CN1CCCC(C(=O)N2CCCCC2)C1 (stereo unspecified)	-26	-24	-16	3	0
COc1cc(OC)c(-c2cc(C(=O)NCc3ccc(F)cc3)c3c(-c4ccccc4)[nH]nc3n2)cc1OC	7	/	11	5	0
CC(C)NC(=O)c1ccc2c(=O)n(C3CCCC3)c(=S)[nH]c2c1	-6	9	-2	2	-2
C[C@]12CCC(=O)C=C1[C@@H]1C[C@@H]1[C@H]1[C@@H]3[C@@H]4C[C@@H]4[C@@]4(CCC(=O)O4)[C@@]3(C)CC[C@@H]12	-10	/	/	/	/
COc1ccc(-c2nc3n(n2)C(c2cccnc2)C(C(N)=O)=C(C)N3)cc1 (stereo unspecified)	2	-4	3	2	1
CCOC(=O)C1(Cc2cccc(Cl)c2)CCCN(C(=O)c2cnn(CC)c2)C1 (stereo unspecified)	-4	6	-38*	1	-4
COc1ccccc1N(C)S(=O)(=O)c1ccc(C(=O)N(C)Cc2ccc(OC(F)F)cc2)cc1	-5	14	-41*	19	0
Cc1c(C(=O)NCc2cccc(Br)c2)oc2ccc3c(c12)C(=O)CC(C)(C)O3	10	/	5	7	7
COCCNC(=O)c1noc2c1CCc1cc(OC)ccc1-2	11	?	-12	3	-8
COCCNC(=O)CCCn1c(SCC(=O)Nc2ccc(F)cc2)nc2c(sc3ccccc32)c1=O	0	/	8	5	1
CC(C)[C@@H]1CN=C(N)N1C[C@@H]1CCCN1C[C@H](C)N1C[C@@H](Cc2ccccc2)N(CCc2ccc(Cl)c(Cl)c2)C1=N	-20	-60*	/	/	/
Cc1ccc(Nc2n[nH]c(=S)s2)cc1	-7	-51*	/	/	/
CCn1c(C(=O)NCc2ccccc2)cc2sc(Cl)cc21	-10	/	-13	13	-7
Cc1nn(CC(=O)NCc2ccccc2Cl)c(=O)c2cccn12	6	/	-7	2	0
Oc1ccccc1-c1nc2cnccn2c1Nc1ccc(Cl)cc1	7	/	3	3	0
N#Cc1c2c(c(NCc3cccnc3)n3c1nc1ccccc13)CCC2	-1	-53*	2	0	-5
CC(CCc1ccccc1)NC(=O)CN1CCN(Cc2ccccc2)C1=O (stereo unspecified)	31*	26	7	0	-8
Cc1cc(C)nc(NC(=O)/C=C/c2ccccc2Cl)c1	3	-17	-70*	1	6
COc1ccc(NC(=O)CC2C(=O)N(c3ccc(C)cc3)C(=O)N2CCc2ccccc2)cc1 (stereo unspecified)	-7	/	-37*	1	-5
CC(NC(=O)c1ccc2c(c1)N(Cc1ccc(Cl)cc1)C(=O)c1ccccc1S2=O)c1ccccc1 (stereo unspecified)	5	/	-35*	8	-6
Cc1cc(Cl)nc(-n2nc(C)cc2C)n1	-25	-25	-42*	1	-4
COc1ccc(/C=C2\Oc3cc(OC(=O)N4CCOCC4)ccc3C2=O)cc1	1	6	-1	3	-3
Cc1ccc(C(C)C)c(OCCNCCc2ccccc2)c1	-23	?	-1	58*	21
COc1ccc(CNC(=O)C(C)Sc2ccc(S(=O)(=O)N3CCOCC3)cn2)cc1 (stereo unspecified)	-1	-20	-32*	5	2
COc1cc(OC)cc(C(=O)NC(=S)NNC(=O)[C@H]2C[C@@H]2c2ccccc2)c1	8	13	-9	88*	-3

Source: PubChem BioAssay (National Center for Advancing Translational Sciences (NCATS))
